The whole screen tested about 5,500 compounds, of which about 2,000 (36%) were called active. Inconclusive results (about 18%) are left out. Cut-off read from the data, not from the text of the source: active = normalized growth mostly below about 0.91 (no sharp cut-off); inconclusive = no clear call, values can overlap the other calls; inactive = mostly above about 0.92. Some of the results follow.
Assay: chemical genetic growth profiling, strain panel (AID 1159580);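 note: tested at 20 µM; growth read once vehicle control cultures reached saturation at 30 °C; 1 = growth at the plate median or of vehicle wells; lower values mean less growth of the strain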
Details: growth OD
[1] = S. cerevisiae deletion strains, locus YDL101C, strain DUN1, hits give low values
[2] = S. cerevisiae deletion strains, locus YHR030C, strain SLT2, hits give low values
[3] = S. cerevisiae deletion strains, locus YAR019C, strain CDC15, hits give low values
[4] = S. cerevisiae deletion strains, locus YBL105C, strain PKC1, hits give low values
[5] = S. cerevisiae deletion strains, locus YBR135W, strain CKS1, hits give low values
[6] = S. cerevisiae deletion strains, locus YBR136W, strain MEC1, hits give low values
[7] = S. cerevisiae deletion strains, locus YBR160W, strain CDC28, hits give low values
[8] = S. cerevisiae deletion strains, locus YDL017W, strain CDC7, hits give low values
[9] = S. cerevisiae deletion strains, locus YDL108W, strain KIN28, hits give low values
[10] = S. cerevisiae deletion strains, locus YDL132W, strain cdc53, hits give low values
[11] = S. cerevisiae deletion strains, locus YDL214C, strain PRR2, hits give low values
[12] = S. cerevisiae deletion strains, locus YDR052C, strain DBF4, hits give low values
[13] = S. cerevisiae deletion strains, locus YDR226W, strain ADK1, hits give low values
[14] = S. cerevisiae deletion strains, locus YDR477W, strain SNF1, hits give low values
[15] = S. cerevisiae deletion strains, locus YER123W, strain YCK3, hits give low values
[16] = S. cerevisiae deletion strains, locus YER133W, strain GLC7, hits give low values
[17] = S. cerevisiae deletion strains, locus YFL009W, strain cdc4, hits give low values
[18] = S. cerevisiae deletion strains, locus YFL029C, strain CAK1, hits give low values
[19] = S. cerevisiae deletion strains, locus YFR003C, strain YPI1, hits give low values
[20] = S. cerevisiae deletion strains, locus YFR019W, strain FAB1, hits give low values
[21] = S. cerevisiae deletion strains, locus YFR028C, strain CDC14, hits give low values
[22] = S. cerevisiae deletion strains, locus YGR040W, strain KSS1, hits give low values
[23] = S. cerevisiae deletion strains, locus YGR052W, strain FMP48, hits give low values
[24] = S. cerevisiae deletion strains, locus YGR092W, strain DBF2, hits give low values
[25] = S. cerevisiae deletion strains, locus YHR079C, strain IRE1, hits give low values
[26] = S. cerevisiae deletion strains, locus YHR082C, strain KSP1, hits give low values
[27] = S. cerevisiae deletion strains, locus YHR205W, strain SCH9, hits give low values
[28] = S. cerevisiae deletion strains, locus YJL095W, strain BCK1, hits give low values
[29] = S. cerevisiae deletion strains, locus YJL128C, strain PBS2, hits give low values
[30] = S. cerevisiae deletion strains, locus YJL157C, strain FAR1, hits give low values
[31] = S. cerevisiae deletion strains, locus YJR016C, strain ILV3, hits give low values
[32] = S. cerevisiae deletion strains, locus YJR066W, strain TOR1 (second series), hits give low values
[33] = S. cerevisiae deletion strains, locus YJR066W, strain TOR1, hits give low values
[34] = S. cerevisiae deletion strains, locus YKL048C, strain ELM1, hits give low values
[35] = S. cerevisiae deletion strains, locus YKL067W, strain YNK1, hits give low values
[36] = S. cerevisiae deletion strains, locus YKL101W, strain HSL1, hits give low values
[37] = S. cerevisiae deletion strains, locus YKL193C, strain SDS22, hits give low values
[38] = S. cerevisiae deletion strains, locus YKL203C, strain TOR2, hits give low values
[39] = S. cerevisiae deletion strains, locus YLR113W, strain HOG1, hits give low values
[40] = S. cerevisiae deletion strains, locus YLR133W, strain CKI1, hits give low values
[41] = S. cerevisiae deletion strains, locus YLR403W, strain SFP1, hits give low values
[42] = S. cerevisiae deletion strains, locus YML070W, strain DAK1, hits give low values
[43] = S. cerevisiae deletion strains, locus YMR205C, strain PFK2 (second series), hits give low values
[44] = S. cerevisiae deletion strains, locus YNL006W, strain LST8, hits give low values
[45] = S. cerevisiae deletion strains, locus YNL020C, strain ARK1, hits give low values
[46] = S. cerevisiae deletion strains, locus YNL161W, strain CBK1, hits give low values
[47] = S. cerevisiae deletion strains, locus YNL183C, strain NPR1, hits give low values
[48] = S. cerevisiae deletion strains, locus YNL207W, strain RIO2, hits give low values
[49] = S. cerevisiae deletion strains, locus YNL222W, strain SSU72, hits give low values
[50] = S. cerevisiae deletion strains, locus YNL307C, strain MCK1 (second series), hits give low values
[51] = S. cerevisiae deletion strains, locus YOL136C, strain PFK27, hits give low values
[52] = S. cerevisiae deletion strains, locus YOR061W, strain CKA2, hits give low values
[53] = S. cerevisiae deletion strains, locus YOR119C, strain RIO1, hits give low values
[54] = S. cerevisiae deletion strains, locus YOR231W, strain MKK1, hits give low values
[55] = S. cerevisiae deletion strains, locus YOR329C, strain SCD5, hits give low values
[56] = S. cerevisiae deletion strains, locus YPL031C, strain PHO85, hits give low values
[57] = S. cerevisiae deletion strains, locus YPL153C, strain RAD53, hits give low values
[58] = S. cerevisiae deletion strains, locus YPL204W, strain HRR25, hits give low values
[59] = S. cerevisiae deletion strains, locus YPL209C, strain IPL1, hits give low values
[60] = S. cerevisiae deletion strains, locus YPL256C, strain CLN2, hits give low values
[61] = S. cerevisiae deletion strains, locus YPR025C, strain CCL1, hits give low values
[62] = S. cerevisiae deletion strains, locus YPR106W, strain ISR1, hits give low values
[63] = S. cerevisiae deletion strains, locus YPR111W, strain DBF20, hits give low values
[64] = S. cerevisiae deletion strains, strain NNK1, hits give low values
[65] = S. cerevisiae deletion strains, strain TSCII, hits give low values

Measured: normalized growth

CC(C)(C)S(=O)(=O)/C(C#N)=C/N1CCCCC1
inactive: S. cerevisiae deletion strains, locus YBR229C, strain ROT2, hits give low values 1.02 | [1] 0.989 | S. cerevisiae deletion strains, locus YDR150W, strain NUM1, hits give low values 0.995 | S. cerevisiae deletion strains, locus YEL061C, strain CIN8, hits give low values 1.05 | S. cerevisiae deletion strains, locus YGR078C, strain PAC10, hits give low values 0.993 | [2] 1.02 | S. cerevisiae deletion strains, locus YHR087W, strain rtc3, hits give low values 0.992 | S. cerevisiae deletion strains, locus YJL187C, strain SWE1, hits give low values 0.986 | S. cerevisiae deletion strains, locus YJR043C, strain POL32, hits give low values 0.983 | S. cerevisiae deletion strains, locus YJR075W, strain HOC1, hits give low values 1.02 | S. cerevisiae deletion strains, locus YLR039C, strain RIC1, hits give low values 1.02 | S. cerevisiae deletion strains, locus YLR058C, strain SHM2 (second series), hits give low values 1.01 | S. cerevisiae deletion strains, locus YLR085C, strain ARP6, hits give low values 1.04 | S. cerevisiae deletion strains, locus YLR262C, strain YPT6, hits give low values 1.03 | S. cerevisiae deletion strains, locus YML094W, strain GIM5, hits give low values 1.02 | S. cerevisiae deletion strains, locus YMR219W, strain ESC1, hits give low values 1.02 | S. cerevisiae deletion strains, locus YMR263W, strain SAP30, hits give low values 1 | S. cerevisiae deletion strains, locus YNL128W, strain TEP1, hits give low values 1 | S. cerevisiae deletion strains, locus YNL153C, strain GIM3, hits give low values 1 | S. cerevisiae deletion strains, locus YNL298W, strain CLA4 (second series), hits give low values 1.02 | S. cerevisiae deletion strains, locus YNL322C, strain KRE1, hits give low values 1.02 | S. cerevisiae deletion strains, locus YNR030W, strain Alg12, hits give low values 1.02 | S. cerevisiae deletion strains, locus YPL055C, strain LGE1, hits give low values 0.963 | S. cerevisiae deletion strains, locus YPL241C, strain CIN2, hits give low values 1.02 | S. cerevisiae deletion strains, locus YPR135W, strain CTF4, hits give low values 0.988 | S. cerevisiae strains, strain wild type, hits give low values 1.01

O=c1c2ccccc2[nH]c(=S)n1-c1cccc(C(F)(F)F)c1
active: [4] 0.811 | [5] 0.792 | [6] 0.774 | [8] 0.846 | [9] 0.565 | [12] 0.885 | [14] 0.427 | [16] 0.343 | [18] 0.633 | [22] 0.513 | [2] 0.334 | [28] 0.182 | [31] 0.717 | [38] 0.352 | [41] 0.459 | [53] 0.347 | [56] 0.589 | [57] 0.646 | [60] 0.824
inactive: [3] 0.927 | [7] 0.923 | [1] 0.954 | [10] 0.944 | [11] 0.908 | [13] 0.956 | [15] 0.899 | [17] 0.95 | [19] 0.917 | [20] 0.97 | [21] 0.949 | [23] 0.914 | [24] 0.874 | [25] 0.837 | [26] 0.832 | [27] 0.748 | [29] 0.957 | [30] 0.925 | [32] 0.892 | [33] 0.799 | [34] 0.862 | [35] 0.927 | [36] 0.865 | [37] 0.917 | [39] 0.912 | [40] 0.895 | [42] 0.926 | [43] 0.894 | [44] 0.965 | [45] 0.886 | [46] 0.929 | [47] 0.852 | [48] 0.943 | [49] 0.944 | [50] 0.884 | [51] 0.93 | [52] 0.833 | [54] 0.872 | [55] 0.948 | [58] 0.719 | [59] 0.95 | [61] 0.946 | [62] 0.948 | [63] 0.962 | [64] 0.961 | [65] 0.889

FC(F)(F)c1cccc(-n2c(CSCc3cccc4ccccc34)n[nH]c2=S)c1
inactive: [3] 0.986 | [4] 1 | [5] 0.996 | [6] 1 | [7] 0.986 | [8] 0.993 | S. cerevisiae deletion strains, locus YDL028C, strain MPS1, hits give low values 0.985 | [1] 0.989 | [9] 0.998 | [10] 0.988 | [11] 0.993 | [12] 1 | S. cerevisiae deletion strains, locus YDR054C, strain cdc34, hits give low values 0.992 | [13] 0.986 | [14] 0.976 | [15] 0.958 | [16] 0.969 | [17] 0.978 | [18] 0.993 | [19] 1 | [20] 1.01 | [21] 0.994 | [22] 0.991 | [23] 1.08 | [24] 0.952 | [2] 1.12 | [25] 1.1 | [26] 1.09 | [27] 1.01 | S. cerevisiae deletion strains, locus YIL147C, strain SLN1, hits give low values 0.999 | [28] 1.06 | [29] 0.979 | [30] 0.966 | [31] 0.993 | [32] 0.936 | [33] 1.09 | [34] 1 | [35] 0.989 | [36] 0.986 | [37] 0.99 | [38] 1.06 | [39] 1.07 | [40] 1 | [41] 0.973 | [42] 0.993 | S. cerevisiae deletion strains, locus YMR001C, strain CDC5, hits give low values 0.992 | [43] 1 | S. cerevisiae deletion strains, locus YMR277W, strain FCP1, hits give low values 0.976 | [44] 0.984 | [45] 1 | [46] 0.998 | [47] 1.13 | [48] 0.989 | [49] 0.997 | [50] 1 | S. cerevisiae deletion strains, locus YOL078W, strain AVO1, hits give low values 0.99 | [51] 0.991 | [52] 0.977 | [53] 1.02 | [54] 1.09 | [55] 0.993 | [56] 0.977 | [57] 0.962 | [58] 0.967 | [59] 0.99 | [60] 1.1 | [61] 0.992 | [62] 0.981 | [63] 0.993 | [64] 1.01 | [65] 0.995
